In PubChem BioAssay (Tox21):
Where “and” joins values, the source holds several entries; their conditions need not be identical. Equal entries are not always repeated. Records with an inconclusive call do not appear. A call without a number means that no potency is given here. Calls of active or inactive are those of the source. Calls come from the whole dose curve; as a rule, active = well fitted activation curve with a large enough effect in the repeat runs; inconclusive = weak or mixed curves; inactive = no such curve, though single readings can be large or run the other way.

test: qHTS assay for small molecules that induce genotoxicity in human embryonic kidney cells expressing luciferase-tagged ATAD5 (AID 651632); conditions: HEK293T ATAD5-luciferase induction, 16 h; series mostly up to 83.3 µM; note: nearly all actives have a fitted effect of over 15% in size
From the text: U.S. Tox21 Program National Center for Advancing Translational Sciences [NCATS] NIH Chemical Genomics Center [NCGC] U.S. Environmental Protection Agency [EPA] National Institutes of Environmental Health Sciences [NIEHS] National Toxicology Program [NTP] U.S. Food and Drug Administration [FDA] Tox21 Assay Overview: As cancer cells divide rapidly and during every cell division they need to duplicate their genome by DNA replication. The failure to do so results in the cancer cell death. Based on this concept, many chemotherapeutic agents were developed but have limitations such as low efficacy and severe side effects etc. A new cell based assay was developed to find the compounds that effectively block DNA replication either by directly damaging DNA or by inhibiting other cellular mechanisms. Enhanced Level of Genome Instability Gene 1 (ELG1; human ATAD5) protein levels increase in response to various types of DNA damage. Using a luciferase reporter-gene tagged with ATAD5, a cell-based assay [developed by Kyungjae Myung, NHGRI, NIH] was used to measure the induction of ATAD5 in human embryonic kidney cells (HEK293T). So, increase in luciferase activity can be used to identify the compounds that cause genetic stress.
Tox21 Assay Protocol Summary: For genotoxicity screening, 2,000 cells in 5 uL/well were dispensed into white, solid-bottom 1536-well plates using a Multidrop Combi (Thermo Scientific) dispenser. Following transfer of 23 nL compound or DMSO vehicle by a pin tool, the plates were incubated 16 hr at 37C and 5% CO2. 5 ul Amplite (AAT Bioquest, Inc.) was then added to each plate and following 30 min incubation at room temperature, luciferase activity was quantified on a ViewLux CCD-based plate reader.
Potency is the fitted concentration of half-maximal effect.

Row | Compound | Potency
1 | O=C1OC2(c3ccccc31)c1cc(Br)c(O)c(Br)c1Oc1c2cc(Br)c(O)c1Br | inactive
2 | CN(C)CCOC(c1ccccc1)c1ccccc1 | inactive
3 | CCOc1ccc(NC(C)=O)cc1 | inactive
4 | CCCCNC(=O)NS(=O)(=O)c1ccc(C)cc1 | inactive
5 | O=c1[nH]cnc2c1ncn2[C@H]1CC[C@@H](CO)O1 | inactive
6 | CC(O)(P(=O)(O)O)P(=O)(O)O | inactive
7 | O=S1(=O)OC(c2ccc(O)cc2)(c2ccc(O)cc2)c2ccccc21 | inactive
8 | Cc1cccc(C)c1 | inactive
9 | COc1ccc(OC(F)(F)F)cc1CN[C@H]1CCCN[C@H]1c1ccccc1 | inactive
10 | C=C(C)C(=O)OCC(C)O (stereo not given) | inactive
11 | CN1[C@@H]2CC(OC(=O)[C@H](CO)c3ccccc3)C[C@H]1[C@@H]1O[C@@H]12 (stereo not given in full) | inactive
12 | O=C(Nc1ncc([N+](=O)[O-])s1)c1cccs1 | 3.76 µM (active)
13 | CCc1nc(N)nc(N)c1-c1ccc(Cl)cc1 | inactive
14 | CN[C@H]1CC[C@@H](c2ccc(Cl)c(Cl)c2)c2ccccc21 | inactive
15 | COc1ccc2cc(S(=O)(=O)N[C@H](CC(=O)N[C@H](Cc3ccc(CN4[C@H](C)CCC[C@@H]4C)cc3)C(=O)N(C)C(C)C)c3ccc4c(c3)OCO4)ccc2c1 | inactive
16 | Cc1cc(=O)oc2cc(O)ccc12 | inactive
17 | Nc1c2c(nc3ccccc13)CCCC2 | inactive
18 | NC(CO)(CO)CO | inactive
19 | C1=CC2C3C=CC(C3)C2C1 (stereo not given) | inactive
20 | CN1CCC[C@H]1c1cccnc1 | inactive

Row | Compound | Potency
21 | O=c1[nH]cc(F)c(=O)[nH]1 | 7.5 µM (active) and 10.1 µM (active)
22 | CN(C)C(=O)Nc1ccc(Cl)c(Cl)c1 | inactive
23 | CN(C)CCOC(C)(c1ccccc1)c1ccccn1 (stereo not given) | inactive
24 | NS(=O)(=O)O | inactive
25 | CCN(CC)C(=O)c1cccc(C)c1 | inactive
26 | O=C(O)c1ccccc1 | inactive
27 | CN(C)C(=S)SC(=S)N(C)C | inactive
28 | CCCCCCCCCCCCCCCC[N+](C)(C)Cc1ccccc1 | inactive
29 | CN(N=O)C(=O)N[C@@H]1[C@@H](O)[C@H](O)[C@@H](CO)O[C@@H]1O | inactive
30 | Cc1ncc([N+](=O)[O-])n1CCO | inactive
31 | O=C1O[C@H]([C@@H](O)CO)C(O)=C1O | inactive
32 | NC(=O)c1cccnc1 | inactive
33 | C[C@](N)(Cc1ccc(O)c(O)c1)C(=O)O | inactive
34 | NS(=O)(=O)c1cc2c(cc1Cl)NCNS2(=O)=O | inactive
35 | CCN(Cc1c(F)cccc1Cl)c1c([N+](=O)[O-])cc(C(F)(F)F)cc1[N+](=O)[O-] | inactive
36 | C=CCc1ccc(O)c(OC)c1 | inactive
37 | Nc1ccc(O)c([N+](=O)[O-])c1 | inactive
38 | CCCCCCc1ccc(O)cc1O | inactive
39 | CC(=O)CCC(=O)O | inactive
40 | Nc1ccc([N+](=O)[O-])cc1O | inactive
